MITF inh = inhibitors of MITF, primary screen, MITF inhibitor project, cell-based, luminescence. AID 2240, 2010. inhibition, % (concentration not given with the values). 37,000 compounds, 0.28% hits. TRPM1 promoter luciferase, 24 h; in the data active = inhibition above about 85%; inconclusive = no clear call, values can overlap the other calls; inactive = below about 68%;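 also: human melanocyte line stably carrying TRPM1 promoter luciferase reporter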
NOMO-1 viab = NOMO-1 AML cell viability reduction, primary screen, STK33 inhibitor project, CellTiter-Glo luminescence | NOMO-1 AML viability, 72 h | inhibition, % (no concentration beside the values) | 37,000 compounds, 7.5% hits | AID 2330, 2010; in the data active = inhibition above about 80%; inconclusive = no clear call, values can overlap the other calls
Hedgehog inh = Hedgehog pathway signaling inhibitors, primary screen, luminescence, Shh-LIGHT2 cells, Gli-luciferase; Shh-LIGHT2 Gli-luciferase reporter, 30 h; inhibition, % (no concentration beside the values); 22,000 compounds, 2.1% hits;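 active = mean inhibition across valid replicates above about 65%, limit read from the data; inconclusive = mean under the limit, yet half or more replicates past it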;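 also: pathway switched on by Shh-conditioned medium diluted 1 in 25 in low serum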
Each line names hits and unclear results; the compound was inactive in the other large screens. Sampled rows, rich in hits. Any-hit rate of the full collection: about 7.8%.

C[C@H]1CN([C@@H](C)CO)C(=O)c2cc(NC(=O)Nc3ccc(F)cc3)ccc2O[C@H]1CN(C)Cc1ccccc1	none (no result: Hedgehog inh)
CC(C)NC(=O)Nc1ccc2c(c1)CC(=O)N([C@@H](C)CO)C[C@@H](C)[C@@H](CN(C)Cc1ccc(-c3ccccc3)cc1)O2	NOMO-1 viab 94
C[C@@H]1CN([C@@H](C)CO)C(=O)c2cc(NC(=O)Cc3cn(C)c4ccccc34)ccc2O[C@@H]1CN(C)Cc1ccc(-c2ccccc2)cc1	NOMO-1 viab 113 (no result: Hedgehog inh)
CCCC1(O)Cc2c(C(C)=O)cc3cccc(O)c3c2O1 (configuration not stated)	none
COC(=O)c1ccccc1NC(=O)c1cccc(NC(=O)COc2cc(C)c(Cl)c(C)c2)c1C	NOMO-1 viab 101.6 (no result: Hedgehog inh)
O=C(O)CCC(=O)Nc1ccc(-c2nc3ccc(C(=O)c4ccccc4)cc3[nH]2)cc1	none (no result: Hedgehog inh)
C=C(C)C1Cc2cc(C(C)=O)ccc2O1 (configuration not stated)	none (no result: MITF inh, NOMO-1 viab)
COc1ccc(NC(=O)Nc2ccc3c(c2)C(=O)N([C@@H](C)CO)C[C@H](C)[C@@H](CN(C)Cc2ccc(C(=O)O)cc2)O3)cc1	none (no result: Hedgehog inh)
CCC(C)NC(=O)c1ccc(N(CC)CC)cc1 (configuration not stated)	none
COc1ccc(NC(=O)CSc2nc(C)cc(C)n2)cc1	none (no result: Hedgehog inh)
Cc1cc(C(=O)Nc2cccc3c2O[C@H](CN(C)Cc2ccc(C(=O)Nc4ccccc4N)cc2)[C@@H](C)CN([C@@H](C)CO)C3=O)n(C)n1	NOMO-1 viab inconclusive (no result: Hedgehog inh)
C[C@@H]1CN([C@@H](C)CO)C(=O)c2cc(NC(=O)Nc3ccc(F)cc3)ccc2O[C@H]1CN(C)Cc1ccccc1	none (no result: Hedgehog inh)
CC(C)NC(=O)N(C)C[C@@H]1Oc2ccc(NC(=O)CCC(F)(F)F)cc2CC(=O)N([C@@H](C)CO)C[C@@H]1C	none
CC1(C)C(=O)C=C[C@@]2(C)C1CC(=O)[C@]1(C)C2CC[C@@]2(C)[C@H](c3ccoc3)OC(=O)[C@H]3O[C@]321 (some centres not stated)	NOMO-1 viab 88
C[C@@H]1CCCCO[C@H](CN(C)C(=O)Nc2ccc3c(c2)OCO3)[C@@H](C)CN([C@H](C)CO)C(=O)c2cc(NS(=O)(=O)c3cccs3)ccc2O1	none
C[C@H]1CN([C@@H](C)CO)C(=O)Cc2cc(NC(=O)Nc3ccc4c(c3)OCO4)ccc2O[C@@H]1CN(C)CC1CCCCC1	NOMO-1 viab 92.0
COc1ccc(S(=O)(=O)N(C)C[C@@H]2Oc3ccc(NS(C)(=O)=O)cc3C(=O)N([C@@H](C)CO)C[C@@H]2C)cc1	none (no result: Hedgehog inh)
C[C@H]1CN([C@@H](C)CO)C(=O)c2cccc(NC(=O)Nc3ccc(F)cc3)c2O[C@@H]1CN(C)S(=O)(=O)c1ccc(F)cc1	none
COc1cccc2cc(-c3nnc(SCC(=O)Nc4cccc(Br)c4)n3C)oc12	NOMO-1 viab 107 (no result: Hedgehog inh)
Cc1ccc(S(=O)(=O)Nc2ccc3c(c2)CC(=O)N([C@@H](C)CO)C[C@H](C)[C@@H](CN(C)C(=O)Nc2ccc(C(F)(F)F)cc2)O3)cc1	none (no result: Hedgehog inh)
COc1cc(O)cc(C(=O)O)c1Oc1cc(C)cc(O)c1C(=O)O	none
CCOc1cccc2c(C)nc(Nc3nc4c(c(=O)[nH]3)CCCC4)nc12	NOMO-1 viab 121.4 (no result: Hedgehog inh)
COc1ccc2c(c1)CCC1C2CC[C@@]2(C)C1CC[C@@H]2O (some centres not stated)	none
C[C@@H]1CN([C@H](C)CO)C(=O)c2cc(NC(=O)Nc3ccc4c(c3)OCO4)ccc2O[C@@H]1CN(C)Cc1ccc2c(c1)OCO2	none (no result: Hedgehog inh)
C[C@@H]1CN([C@H](C)CO)C(=O)c2cccc(N(C)C)c2O[C@@H]1CN(C)Cc1ccc(C(=O)Nc2ccccc2N)cc1	NOMO-1 viab 127 (no result: Hedgehog inh)
CC1=CC(=O)C2C(C)(C)CCC[C@]2(C)[C@@]1(O)CCc1ccoc1 (some centres not stated)	NOMO-1 viab 96
CCN(CC)c1ncc2c(NCc3ccccc3)nc(SCc3ccccc3)nc2n1	none
Cc1ccc(C(=O)Cn2c(C)csc2=Nc2ccccc2)cc1	none (no result: Hedgehog inh)
O=C(Nc1ccccc1)c1cc([N+](=O)[O-])ccc1NCc1cccnc1	none (no result: Hedgehog inh)
C[C@H]1CN([C@@H](C)CO)C(=O)c2cc(NC(=O)C3CCCCC3)ccc2O[C@@H]1CN(C)Cc1ccc(-c2ccccc2)cc1	NOMO-1 viab 100
C[C@@H]1CN([C@H](C)CO)C(=O)c2cc(NC(=O)Cc3ccccc3)ccc2O[C@H]1CN(C)Cc1ccc2c(c1)OCO2	none (no result: Hedgehog inh)
C[C@@H]1CN([C@H](C)CO)C(=O)c2cc(NC(=O)CCC(F)(F)F)ccc2O[C@@H]1CN(C)S(C)(=O)=O	none (no result: Hedgehog inh)
CC(=O)O[C@@H]1C[C@@]23C[C@@]24CC[C@H](O[C@@H]2OC[C@@H](O)[C@H](O)[C@H]2O)C(C)(C)[C@@H]4CC[C@H]3[C@]2(C)C[C@@H]3O[C@]4(C[C@@H](C)[C@@H]3[C@@]12C)O[C@H](O)[C@@]1(C)O[C@@H]41	none (no result: MITF inh, NOMO-1 viab)
COc1cc(-c2oc3cc(O)cc(O)c3c(=O)c2OC2OC(CO[C@@H]3O[C@@H](C)[C@H](O)[C@@H](O)[C@H]3O)C(O)C(O)C2O)ccc1O (some centres not stated)	none (no result: MITF inh, NOMO-1 viab)
CC1=CC(C)C2(COC(=O)NC3CCCCC3)COC3(CCCC3)C1C2C (configuration not stated)	NOMO-1 viab 113.2 (no result: Hedgehog inh)
COc1c(O)cc2oc3cc(O)c(CC=C(C)C)c(O)c3c(=O)c2c1CC=C(C)C	NOMO-1 viab 97.9
Cc1ccc(S(=O)(=O)Nc2ccc3c(c2)CC(=O)N([C@@H](C)CO)C[C@@H](C)[C@@H](CN(C)C(=O)NC(C)C)O3)cc1	none
Cc1coc(C)c1C(=O)CC1(O)C(=O)N(Cc2cccc3ccccc23)c2ccccc21 (configuration not stated)	none (no result: Hedgehog inh)
C[C@H](CO)N1C[C@H](C)[C@H](CN(C)Cc2ccccc2)Oc2c(NC(=O)Nc3ccccc3)cccc2C1=O	none
CCOC(=O)Cc1c(SC)c2ccccc2n1C	none
COc1ccc(C2(CNC(=O)c3ccc(OC)c([N+](=O)[O-])c3)CCCC2)cc1OC	none (no result: Hedgehog inh)
NCCCC[C@H](N)C(=O)N[C@@H](Cc1ccccc1)C(=O)N[C@@H](Cc1ccc(O)cc1)C(=O)O	none
COC(=O)/C=c1\sc2ncnn2c1=O	none (no result: Hedgehog inh)
C[C@@H]1CN([C@H](C)CO)C(=O)c2cccc(NC(=O)Nc3ccc(F)cc3)c2O[C@H]1CN(C)S(=O)(=O)c1cn(C)cn1	none
COC(=O)c1ccccc1NC(=O)COc1ccc2ccccc2c1Br	NOMO-1 viab 83.8 (no result: Hedgehog inh)
C[C@@H]1CN([C@H](C)CO)C(=O)c2cccc(NS(C)(=O)=O)c2O[C@@H]1CN(C)Cc1ccc(Oc2ccccc2)cc1	none
C[C@H]1CN([C@@H](C)CO)C(=O)c2cc(NC(=O)Nc3ccc(F)cc3)ccc2O[C@H]1CN(C)Cc1ccc(-c2ccccc2)cc1	NOMO-1 viab 111
C[C@H]1CN([C@@H](C)CO)C(=O)c2cc(NC(=O)Cc3cn(C)c4ccccc34)ccc2O[C@H]1CN(C)Cc1ccc2c(c1)OCO2	none (no result: Hedgehog inh)
Cc1c(-c2ccccc2)[n+](=O)c(-c2ccc(Br)cc2)c(C)n1[O-]	Hedgehog inh 66.8
C[C@@H]1CN([C@H](C)CO)C(=O)Cc2cc(NC(=O)Cc3ccccc3)ccc2O[C@@H]1CN(C)Cc1ccc(Cl)c(Cl)c1	NOMO-1 viab 127
O=C(O)c1ccccc1N1C(=O)c2ccccc2C1=O	none
CC(C)NC(=O)Nc1ccc2c(c1)C(=O)N([C@H](C)CO)C[C@H](C)[C@H](CN(C)C(=O)Nc1ccccc1)OCCCC[C@@H](C)O2	none
C[C@@H]1CN([C@@H](C)CO)C(=O)c2cccc(NS(=O)(=O)c3ccc(Cl)cc3)c2O[C@H]1CN(C)S(=O)(=O)c1cccs1	none
